Experimental data as given in PubChem BioAssay AID1117319 (Southern Research Institute, 2015).
Values joined by “and” are separate entries in the source; they are usually repeats but may differ in a detail not shown here. Identical values can stand only once. Hit rate of the full screen: of about 260,000 compounds, about 1,500 (0.58%) were called active. Inconclusive results (about 5%) are left out.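 How the source made its calls: active means inhibition above a set limit at one or more doses, reproduced on every date tested; inconclusive means results disagree between test dates, or hit never tested in dose response; inactive means the rest.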 The list is a sample of the results. Results with a measured potency or affinity are listed apart.

biological target: Virion infectivity factor (Human immunodeficiency virus type 1 group M subtype B (isolate BH10)) + Virion infectivity factor (Human immunodeficiency virus type 1 group M subtype B (isolate BRU/LAI)) + Virion infectivity factor (Human immunodeficiency virus type 1 group M subtype B (isolate PCV12)) + Virion infectivity factor (Human immunodeficiency virus type 1 group M subtype B (isolate HXB2)) + DNA dC->dU-editing enzyme APOBEC-3G (Homo sapiens) (UniProt P69720+P69721+P69722+P69723+Q9HC16); assay: HIV-1 Vif–A3G interaction blockers – biochemical, TR-FRET, GST-Vif 1-94, biotin-A3G peptide, dose response retest, primary screen (AID 1117319); conditions: TR-FRET GST-Vif / biotin-A3G peptide binding; active compounds read high;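 further: Vif residues 1-94 fused to GST binding biotinylated APOBEC3G peptide 110-148; 0% = full assay without inhibitor and 100% = GST in place of GST-Vif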

inhibition, inactive:
COc1cccc(NC(=S)NCCc2ccccn2)c1 -0.67%
Cc1ccc(N2CC(C(=O)OCC(=O)c3c(N)n(CC(C)C)c(=O)n(C)c3=O)CC2=O)cc1 (stereo not given) -1.07%
COC(=O)CSc1cc(C)nc(NC(C)=O)n1 3.6%
CC(C(=O)OCC(=O)Nc1ccc2c(c1)OCO2)N1C(=O)c2ccccc2C1=O (stereo not given) 5.56%
CCN(CC)S(=O)(=O)c1cccc(C(=O)N[C@H](C(=O)OCC(N)=O)C(C)C)c1 19%
CC(C)c1ccc(C(=O)OCC(=O)c2c(N)n(C)c(=O)n(C)c2=O)cc1 2%
Clc1c(-c2ccccc2)nnn1-c1ccccc1 -12%
Cc1cc(C(=O)N2CCN(c3cccc(Cl)c3)CC2)c(C)o1 -5.08%
O=C(OCC(=O)N1CCN(C(=O)c2ccco2)CC1)c1cc(-c2ccc(F)cc2)nc2ccccc12 -2.07% and -4.96%
CCOC(=O)C1CCCN(C(=O)c2cc(-c3ccccc3)nc3ccccc23)C1 (stereo not given) -11.1%
CCOC(=O)C1CCCN(C(=O)c2cc(-c3ccc(C)cc3)nc3ccccc23)C1 (stereo not given) 10.1%
Cc1cc(C(=O)OCC(=O)NCc2ccc3c(c2)OCO3)c2ccccc2n1 -5.38%
O=C(COC(=O)c1ccco1)NCc1ccc2c(c1)OCO2 18.2%
O=C(OCC(=O)N1CCN(C(=O)c2ccco2)CC1)c1cc(-c2ccccc2)nc2ccccc12 -3.01%
O=C(Nc1ccc2oc(-c3cccnc3)nc2c1)c1cc2ccccc2o1 20.3%
COc1ccc(-n2nnc3c(=O)n(Cc4cc(C)ccc4C)cnc32)cc1 -0.91%
CCN(CC)CCNC(=O)c1cc([N+](=O)[O-])c(N(C)C)cc1OC 12.4%
COc1ccccc1NC(=S)NCCSc1ccc(C)cc1 9.9%
O=C1/C(=C/c2cccc(Br)c2)SC(=S)N1CCC(=O)N(CCO)c1ccccc1 -10.6%
Cc1ccc(S(=O)(=O)N2CCCCC2)cc1C(=O)NCCCN1CCOCC1 1.73%
COc1ccc(S(=O)(=O)NCC2CCC(C(=O)N3CCC4(CC3)OCCO4)CC2)cc1 (stereo not given) 0.18% and -4.29%
Cc1cc(C)c(S(=O)(=O)NCC2CCC(C(=O)NCCCN3CCOCC3)CC2)c(C)c1 (stereo not given) 3.66%
Cc1ccc(-n2nc3c(c2NC(=O)c2ccccc2Br)CS(=O)C3)cc1 (stereo not given) 0.72%
O=c1[nH][nH]c(C(F)(F)F)c1/C=N/N1CCOCC1 -7.03%
C/C(=N\Nc1ccc(Cl)c(C(=O)O)c1)c1cccs1 -4.46%
C/C(=N\Nc1ccc(Cl)c(C(=O)O)c1)c1ccccn1 -6.06%
CCN1C(=O)/C(=C\c2cccs2)C(C(=O)OC)=C1C 2.01%
COC(=O)C1=C(O)/C(=C\c2cc(C)n(-c3ccccc3F)c2C)N=C1C 25.1%
CCOc1cc(/C=C2\C(=O)N(Cc3ccco3)C(C)=C2C(=O)OC)ccc1O 24.1%
COC(=O)C1=C(C)NC(=O)/C1=C\N(C)C 5.9%
COC(=O)C1=C(C)N(Cc2ccco2)C(=O)/C1=C\c1ccc([N+](=O)[O-])cc1 -12.1%
COC(=O)C1=C(C)NC(=O)/C1=C\c1ccc2c(c1)OCO2 16%
COC(=O)C1=C(C)N(C)C(=O)/C1=C\c1ccco1 9.7%
COC(=O)C1=C(C)NC(=O)/C1=C\c1cc(C)n(-c2c(C)cccc2C)c1C 22.2%
CC(Sc1ncccn1)C(=O)Nc1ccc2c(c1)OCCO2 (stereo not given) -5.22%
Nc1cc(S(=O)(=O)Nc2ccc(Cl)cc2)ccc1N1CCOCC1 0.79%
COc1ccccc1Nc1nnc(SCC(=O)NC2CCCC2)s1 -10.8%
O=C(CCCOc1ccccc1)N1CCN(C(=O)c2ccco2)CC1 -5.18%
Cc1ccc(-c2nnc(-c3ccncc3)n2-c2ccc(C)cc2)cc1 -0.95%
COC(=O)C1=C(C)N(CC(C)C)C(=O)/C1=C\c1cccs1 2.91%
C=CCN1C(=O)/C(=C\c2cccs2)C(C(=O)OC)=C1C 0.55%
O=C(Nc1ccccc1)c1ccc(Cn2cc(C(F)(F)F)ccc2=O)cc1 -1.59%
O=S(=O)(NCc1ccccn1)c1ccc2c(c1)OCCO2 -0.75%
CCOc1ccc(C(=O)NCC(=O)NCC(c2ccco2)N2CCCCC2)cc1 (stereo not given) -8.81%
CC[n+]1c(/C=C2\C=C(C)CC(C)C2)sc2ccccc21 (stereo not given) 26%
CC[n+]1c(/C=C2\C=C(C)CC(C)(C)C2)sc2ccccc21 25.8%
CCCCOc1ccc(/C=c2\sc3ncnn3c2=O)cc1 6.23%
CCSc1nc2c(sc3nc(C)cc(C)c32)c(=O)[nH]1 -3.63%
CCOCCCNC(=O)C(NC(=O)C1CCC(=O)N1)c1ccc(C)cc1 (stereo not given) 8.49%
C#CC(C)OC(=O)Nc1cnccc1C(F)(F)F (stereo not given) 31.2%
COc1cccc(N2C(=O)CC(Nc3ccc(N4CCOCC4)cc3)C2=O)c1 (stereo not given) 27.7%
O=C(CN1C(=O)C(=O)N(C2CCCC2)C1=O)Nc1ccc(N2CCOCC2)cc1 -7.86%
O=C1CC(Nc2ccc(N3CCOCC3)cc2)C(=O)N1c1ccccc1 (stereo not given) 16.9%
Cc1ccc(NC2CC(=O)N(c3ccc(N4CCCCC4)cc3)C2=O)cc1 (stereo not given) 25.5%
COc1ccc(NC2CC(=O)N(C(C)C)C2=O)cc1 (stereo not given) 1.77%
O=C1CC(Nc2ccccc2)C(=O)N1c1ccc(N2CCOCC2)cc1 (stereo not given) 29%
Cc1ccc(CN2C(=O)CC(Nc3ccc(N4CCOCC4)cc3)C2=O)cc1 (stereo not given) 4.98%
CC(C)CC(=O)Nc1ccc(N2CCOCC2)cc1 -0.35%
COc1cccc(CC(NC(C)=O)C(=O)NC2CCN(S(=O)(=O)c3ccc(F)cc3)CC2)c1OC (stereo not given) -17.6%
CCCCn1c(N)c(N(CCOC)C(=O)CCCc2nc3ccccc3c(=O)[nH]2)c(=O)[nH]c1=O -0.43%
COc1ccc(CC(=O)NCCS(=O)(=O)N2CCN(c3ccccc3OC)CC2)cc1 -3.77%
CCOc1ccc(CCNC(=O)COC(=O)Cc2c[nH]c3ccccc23)cc1OCC 2.44%
CCOCCCNCc1cccc(OC)c1 -0.48%
CN1CCN(S(=O)(=O)c2ccc(Oc3ccc(Br)cc3F)nc2)CC1 -0.65%
COc1cccc(CC(=O)OCC(=O)c2cc(OC)ccc2OC)c1 18.9%
Cc1cc(C)cc(N2CN=c3s/c(=C\c4ccco4)c(=O)n3C2)c1 3.97%
CCCC(=O)Nc1ccccc1NC(=O)CCC 16.5%
CC(=O)Nc1ccc(NC2=C(Cl)C(=O)c3ccccc3C2=O)cc1 11.5%
O=C1C(Cl)=C(Nc2ccccc2)C(=O)c2ccccc21 -1.3%
CN(C)c1ccc(NC2=C(Cl)C(=O)c3ccccc3C2=O)cc1 20.1%
CCNC1=C(Cl)C(=O)c2ccccc2C1=O 2.59%
O=C1C(Cl)=C(NC(=O)c2ccccc2)C(=O)C(Cl)=C1NC(=O)c1ccccc1 20.2%
O=C(Nc1ccc2cn[nH]c2c1)c1c(Cl)cccc1Cl 2.79%
CCC(=O)Nc1c(C)cc(C)cc1Cl 1.1%
CC(c1ccccc1)C1NC(C(=O)O)CS1 (stereo not given) -0.34%
Cc1ccc(CN2CCSc3ccc(C(=O)NCc4cccnc4)cc32)cc1 -7.4%
COc1ccc(C(=O)/C=C2/C(=O)Nc3ccccc32)cc1 11.7%
Cc1[nH]n(-c2ccccc2)c(=O)c1/C=C1\C=NN=C1c1ccccc1 -6.22%
COC(=O)c1c(NC(=O)c2nc3nc(C)cc(C(F)F)n3n2)sc2c1CCC2 -2.56%
CCN(CC)C(=O)c1sc(NC(=O)C(Sc2ccccc2)c2ccccc2)c(C(=O)OC(C)C)c1C (stereo not given) -1.62%
CC(/C=N/n1c(-c2ccccc2)n[nH]c1=S)=C\c1ccco1 29%
S=c1[nH]nc(-c2cccnc2)n1/N=C/C=C/c1ccccc1 32.9%
S=c1[nH]nc(-c2cccnc2)n1/N=C/c1ccco1 3.51%
C(/C=C/c1ccco1)=N/N1CCN(c2ccccc2)CC1 18.8%
Cc1cc(-c2n[nH]c(=S)n2/N=C/c2ccc(C)o2)n[nH]1 27.9%
C(=C\c1ccccc1)/C=N/n1cnnc1 17.7%
CC(/C=N/n1c(-c2ccc(Cl)cc2)n[nH]c1=S)=C\c1ccco1 27.8%
Cc1cccc(-c2n[nH]c(=S)n2/N=C/c2ccco2)c1 -4.06%
O=C(COC(=O)Cn1cnc2ccccc21)Nc1ccc(F)c(F)c1 -4.98%
C=CCSc1nnc(CNC(=O)c2ccccc2C)n1C(C)C 4.54%
CC(NC(=O)C(=S)N1CCN(C)CC1)c1ccccc1 (stereo not given) 0.7%
C=CCN1/C(=C2/SC(=S)N(C)C2=O)Sc2ccccc21 11.3%
CCc1noc(C)c1C(=O)OC(C)C(=O)Nc1ccccc1OC (stereo not given) 3.88%
COc1cccc(-c2nn(C)c3sc(C(=O)NCc4ccc5c(c4)OCO5)cc23)c1 -2.11%
Cn1nc(-c2ccccc2F)c2cc(C(=O)Nc3ccc4c(c3)OCCO4)sc21 -1.77%
